Screening results: PubChem, National Center for Advancing Translational Sciences (NCATS)
This is a sample that favours compounds with a hit; in the whole collection about 2.7% have one here.
GLP-1R agonist: GLP-1 receptor (human) agonism; HEK293 GLP-1R CRE-luciferase, luminescence, 4-6 h; cells express a hypersensitive GLP-1R form; AID 624172; Potency, µM (series often up to 45.6 µM), without a hit: at the top dose activation, actives largely listed as activators; 380,000 tested, 0.007% active; note: potency is the fitted concentration of half-maximal effect; % of control where 0% means no effect
IDH1 R132H inh: blocks human mutant IDH1 R132H enzyme; IDH1-R132H enzyme, NADPH consumption, diaphorase/resazurin fluorescence; Potency, µM (titrated, usually from 76.6 µM), inactives show at the top dose activity change, negative = inhibition, hits mostly inhibitors; 390,000 tested, 0.093% active; note: potency is the fitted concentration of half-maximal effect; % is set by controls: 0 for no effect and ±100 for the full control effect; nearly all actives have a fitted effect of over 65% in size
Target sequence (O75874 whole entry R132H, stated change not applied): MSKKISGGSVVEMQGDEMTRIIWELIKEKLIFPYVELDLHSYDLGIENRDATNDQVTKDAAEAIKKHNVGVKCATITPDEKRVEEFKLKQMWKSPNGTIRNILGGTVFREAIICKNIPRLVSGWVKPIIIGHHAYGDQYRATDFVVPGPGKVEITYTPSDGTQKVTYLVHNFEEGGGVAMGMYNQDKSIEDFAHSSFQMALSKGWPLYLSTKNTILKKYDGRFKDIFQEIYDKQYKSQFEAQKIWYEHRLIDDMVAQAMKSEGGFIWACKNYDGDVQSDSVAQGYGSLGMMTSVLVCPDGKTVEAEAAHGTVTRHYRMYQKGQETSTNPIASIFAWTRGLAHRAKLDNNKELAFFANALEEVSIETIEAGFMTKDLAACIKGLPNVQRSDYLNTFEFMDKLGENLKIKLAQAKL
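IDH1-R132H (0.5 ug/mL dispensed) in pH 7.5 Tris buffer was preincubated 30 min with compound, then given a substrate mix of 0.016 mM NADPH and 2 mM alpha-KG for 80 min at room temperature; remaining NADPH was read by diaphorase/resazurin fluorescence.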
GLP1R inv ag: acts as inverse agonist at human GLP-1 receptor. Potency, µM (series often up to 38.3 µM), for inactives: at the top dose activity change, negative = inhibition, usual class: inhibitors. HEK293 GLP-1R CRE-luciferase, luminescence, 24 h; GLP-1R form is constitutively active. 410,000 tested, 1.6% active; note: potency is the fitted concentration of half-maximal effect; % is set by controls: 0 for no effect and ±100 for the full control effect; nearly all actives have a fitted effect of over 55% in size
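Inverse agonists were sought by their lowering of basal cAMP reporter luciferase output in HEK293 cells stably carrying constitutively active human GLP-1R, after 24 h compound treatment.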
TrxR1 substrate: substrates of rat thioredoxin reductase 1. O89049. purified TrxR1 substrate turnover, NADPH consumption readout. Potency, µM (doses to about 114 µM), without a hit: top-dose activity change, negative = substrate turnover. 390,000 tested, 0.01% active. AID 588456; note: potency is the fitted concentration of half-maximal effect; % is set by controls: 0 for no effect and ±100 for the full control effect; nearly all actives have a fitted effect of over 50% in size
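Rat TrxR1, dispensed at 90 nM, was prereduced with 400 uM NADPH (final) for 5 min at ~22 deg C, then incubated with compound 15 min before 400 uM selenite. A first-read NADPH fluorescence drop versus no-compound background flagged substrates.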
HEK293 tox: cytotoxicity in counter-screen for GLP-1R inverse agonists; Potency, µM (highest dose often 38.3 µM), inactives show at the highest dose activity change, negative = inhibition, actives largely listed as inhibitors; AID 624418; 410,000 tested, 0.13% active; HEK293 cAMP-luciferase reporter cells, luminescence, 24 h;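 note: loss of luciferase light is scored as toxicity; potency is the fitted concentration of half-maximal effect; % is set by controls: 0 for no effect and ±100 for the full control effect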
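Cells in DMEM/10% Nu serum/1% pen-strep, 1536-well format. Pre-incubated 12 h, dosed with 23 nL compound, incubated a further 24 h. Luciferase detection, 12 min at room temp, luminescence.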
rTrxR1 inhibitor: inhibitors of rat thioredoxin reductase 1; O89049; recombinant rTrxR1, NADPH fluorescence consumption, selenite substrate; Potency, µM (doses to about 114 µM), without a hit: top-dose activity change, negative = inhibition, most hits filed as inhibitors; 390,000 tested, 1% active; AID 588453; note: potency is the fitted concentration of half-maximal effect; % is set by controls: 0 for no effect and ±100 for the full control effect; nearly all actives have a fitted effect of over 65% in size
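Rat TrxR1 (90 nM in the dispensed reagent) was pre-reduced with 400 uM NADPH for 5 min at room temperature, then incubated with compound for 15 min. After 400 uM selenite was added, NADPH fluorescence (Ex 340/Em 450 nm) was followed for 8 min.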
IDH1 autofl: autofluorescence interference, mutant IDH1 hit counter-screen. shares compounds with IDH1 R132H inh. Resorufin detection reagent fluorescence interference, cell-free. inhibition of signal, % at 51.2 µM. 750 tested, under 10 active. AID 623980;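 note: 0% = wells with normal resorufin and full inhibition = wells lacking resorufin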
WT IDH1 inh: selectivity of mutant IDH1 inhibitors: human wild-type IDH1 | Potency, µM (top dose mostly 115 µM), without a hit: at the highest dose activity change, negative = inhibition, actives largely listed as inhibitors | WT IDH1 enzyme, NADPH diaphorase/resazurin fluorescence | 750 tested, 9% active | AID 623995 | shares compounds with IDH1 R132H inh;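 note: potency is the fitted concentration of half-maximal effect; 0% = full WT IDH1 enzyme control and full inhibition = no enzyme wells; nearly all actives have a fitted effect of over 55% in size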
Target sequence (O75874 whole entry, looked up): as the sequence (O75874 whole entry R132H, stated change not applied) above, with H132R counted along it
mIDH1 confirm: confirmation of human mutant IDH1 inhibitors | IDH1 R132H enzyme, NADPH diaphorase/resazurin fluorescence | Potency, µM (series often up to 76.6 µM), for inactives: top-dose activity change, negative = inhibition, hits mostly inhibitors | AID 624002 | shares compounds with IDH1 R132H inh | 750 tested, 83% active; note: potency is the fitted concentration of half-maximal effect; nearly all actives have a fitted effect of over 50% in size
* marks the source's active call; other numbers are inactive results; [ ] = another dose, or the depositor's remark. Calls come from the whole dose curve; as a rule, active = well fitted curve in the direction sought with a large enough effect; inconclusive = small, poorly fitted or top-dose-only effect, or another doubt; inactive = no such curve, though single readings can be large; an effect the other way counts as inactive or inconclusive.

For COCc1ccc(-c2c(-c3ccsc3)oc(=O)c3cc(OC)c(OC)cc23)cc1 the results were GLP-1R agonist 1.0%, IDH1 R132H inh 15.8µM*, GLP1R inv ag 21.9%, TrxR1 substrate 6.2%[57.1 µM], HEK293 tox 0.4%, rTrxR1 inhibitor 8.2%[57.1 µM], IDH1 autofl 5.7, WT IDH1 inh 1.3% and mIDH1 confirm 10µM*.
For COc1ccc(/C=C2\C=Cc3ccccc32)cc1 the results were TrxR1 substrate -0.5% and rTrxR1 inhibitor 1.8%.
`NC(=O)c1ccc(-c2ccc(Br)cc2)o1` gave GLP-1R agonist 19.0%, IDH1 R132H inh -5.1%, GLP1R inv ag 0.0%, TrxR1 substrate 24.3%, HEK293 tox 9.3% and rTrxR1 inhibitor -18.5%.
`Cc1coc2cc3oc(=O)c(CC(=O)NCc4cccc(Cl)c4)c(C)c3cc12` gave IDH1 R132H inh -9.3%, GLP1R inv ag -3.8%, TrxR1 substrate 19.1%, HEK293 tox 11.0% and rTrxR1 inhibitor 16.9%.
Screening CCN(C(=O)CSc1nc2n[nH]c(C)c2c(=N)n1-c1ccc(Cl)c(C)c1)c1cccc(C)c1 returned GLP-1R agonist 13.2%, IDH1 R132H inh 46.5µM*, GLP1R inv ag 13.3%, TrxR1 substrate 6.3%, HEK293 tox 2.9%, rTrxR1 inhibitor 9.3%, IDH1 autofl -0.8, WT IDH1 inh -11.2% and mIDH1 confirm 22.4µM*.
`CCN(C(=O)c1cc2c(C)nc3ccccc3c2o1)c1cc(Cl)ccc1OC` gave GLP-1R agonist inconclusive, IDH1 R132H inh 32.9µM*, GLP1R inv ag inconclusive, TrxR1 substrate -5.7%, HEK293 tox -2.5%, rTrxR1 inhibitor 3.1%, IDH1 autofl -5.8, WT IDH1 inh 4.7% and mIDH1 confirm 20µM*.
Nc1c(C(=O)Nc2ccccc2Cl)nnn1Cc1cccc(Cl)c1 was read as IDH1 R132H inh -4.8%, GLP1R inv ag inconclusive, TrxR1 substrate 0.7%, HEK293 tox -7.6% and rTrxR1 inhibitor 25.3%.
For CCOC(=O)c1ccc(-c2ccc(C=O)o2)cc1 the results were GLP-1R agonist 14.0%, IDH1 R132H inh 3.5%, GLP1R inv ag -1.1%, TrxR1 substrate 72.5%[57.1 µM], HEK293 tox 19.1% and rTrxR1 inhibitor inconclusive.
`COc1ccc(N2C(=O)CCSC23C(=O)N(Cc2ccc(F)cc2)c2ccccc23)cc1` (stereo unspecified) gave IDH1 R132H inh 31.6µM*, GLP1R inv ag inconclusive, TrxR1 substrate -6.7%, HEK293 tox -1.0%, rTrxR1 inhibitor 8.2%, IDH1 autofl -2.0, WT IDH1 inh -19.0% and mIDH1 confirm 35.5µM*.
Screening COc1cc2c(cc1OC)C(Cc1ccc(O)cc1)NCC2 (stereo unspecified) returned GLP-1R agonist -0.4%, IDH1 R132H inh 3.3%, GLP1R inv ag -4.5%, TrxR1 substrate 6.6%, HEK293 tox -2.3% and rTrxR1 inhibitor -29.5%.
For CCOC(=O)N1CCN(Cc2nc(N)nc(Nc3ccc(Oc4ccccc4)cc3)n2)CC1 the results were GLP-1R agonist -42.2%, IDH1 R132H inh 52.1µM*, GLP1R inv ag -25.9%, TrxR1 substrate -14.2%[57.1 µM], HEK293 tox inconclusive, rTrxR1 inhibitor inconclusive, IDH1 autofl 1.7, WT IDH1 inh -7.3% and mIDH1 confirm inconclusive.
`COc1ccc(C(C(=O)NC2CCCC2)N(C(=O)c2snc(C(N)=O)c2N)c2cc(C)ccc2OC)cc1OC` (stereo unspecified) gave GLP-1R agonist 11.2%, IDH1 R132H inh inconclusive, GLP1R inv ag 29.0%, TrxR1 substrate 4.2%, HEK293 tox -1.7%, rTrxR1 inhibitor -2.2%, IDH1 autofl 5.0, WT IDH1 inh 3.6% and mIDH1 confirm 31.6µM*.
`Cc1cc(C)n(-c2nc(N(c3ccccc3)c3ccccc3)nc(-n3nc(C)cc3C)n2)n1` gave GLP-1R agonist -7.0%, IDH1 R132H inh inconclusive, GLP1R inv ag inconclusive, TrxR1 substrate 4.7%, HEK293 tox 2.4%, rTrxR1 inhibitor 18.9%, IDH1 autofl -1.2, WT IDH1 inh 7.1% and mIDH1 confirm 10µM*.
`Cc1ccccc1NC(=O)COC(=O)c1ccccc1OCC(=O)Nc1ccc(Br)cc1` gave TrxR1 substrate -3.3% and rTrxR1 inhibitor 3.2%.
Screening O=C(O)c1cc(NC(=O)c2ccc([N+](=O)[O-])cc2)cc(NC(=O)c2ccc([N+](=O)[O-])cc2)c1 returned GLP-1R agonist -0.3%, IDH1 R132H inh 7.7%, GLP1R inv ag 15.5%, TrxR1 substrate -1.6%, HEK293 tox 0.2% and rTrxR1 inhibitor 16.4%.
Screening CC(=O)Nc1ccc(S[C@@H](CCN2CC[C@H](C(C)(C)C)CCC2=O)c2ccccc2)cc1 returned GLP-1R agonist 0.8%, IDH1 R132H inh -10.1%, GLP1R inv ag inconclusive, TrxR1 substrate -14.3%, HEK293 tox -4.2% and rTrxR1 inhibitor 62.4%.
`Cc1ccc(S(=O)(=O)CCc2nnc(NC(=O)CCl)s2)cc1C` gave GLP-1R agonist 2.5%, IDH1 R132H inh inconclusive, GLP1R inv ag -21.3%, TrxR1 substrate 4.5%, HEK293 tox -2.8%, rTrxR1 inhibitor inconclusive, IDH1 autofl -0.5, WT IDH1 inh -6.2% and mIDH1 confirm 31.6µM*.
